# rCAG RNA binder: binds r(CAG) RNA repeats; r(CAG) RNA repeat, TO-PRO-1 dye displacement fluorescence; inhibition, % at 3 µM; 1.3% of 370,000 active; AID 651821;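 active = inhibition above the plate cutoff, the mean of all test compounds on that plate plus 3 SD, cut at about 35% in these data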;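 also: 0% = DMSO alone and 100% = 100 µM mitoxantrone as full dye displacement; higher means more dye released from RNA so lower well fluorescence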
# MsrA inhibitor: bovine MsrA inhibition. purified bovine MsrA, absorbance read-out. inhibition, % at 15.5 µM. 0.75% of 360,000 active. AID 651718; in the data active = inhibition above about 4.5%;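 also: 0% = vehicle wells with enzyme and 100% = reference inhibitor wells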
# bovine MsrA act: activates bovine MsrA enzyme | purified bovine MsrA, absorbance read-out | 0.3% of 360,000 active | activation, % at 10.6 µM | AID 602163; in the data active = activation above about 7.5%;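 also: 0% = vehicle and 100% = reference activator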
# DAGLB inhibitor: diacylglycerol lipase beta (human) inhibition; Q8NCG7; HEK293T DAGLB membrane lysate, EnzChek fluorogenic substrate; inhibition, % at 5.17 µM; 0.059% of 340,000 active; in the data active = inhibition above about 34%;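 also: 0% = enzyme with vehicle and 100% = wells lacking enzyme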
# Pemphigus Ab inh: inhibitors of pemphigus antibody binding to human desmoglein-3; P32926; DSG3-coupled beads, scFv-anti-DSG3-GFP binding, flow cytometry; active compounds read low; binding (percent of control), % at 10 µM; 0.48% of 310,000 active; AID 588358;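 active = binding more than 3 SD below its plate's average and above zero; inconclusive = below that plate limit but binding exactly zero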;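 also: hits lower antibody fragment binding to DSG3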
# NadD block: NadD (S. aureus) enzyme inhibition; inhibition, % at 20 µM; purified NadD enzyme, colorimetric absorbance read-out; AID 602399; 0.78% of 360,000 active; in the data active = inhibition above about 26%
# NadD inh conf: NadD (S. aureus) inhibition, single concentration confirmation; AID 624309; purified S. aureus NadD, colorimetric enzyme assay; inhibition, % at 20 µM; shares compounds with NadD block; 13% of 2,000 active; in the data active = inhibition mostly above about 42%, no sharp cut-off; inactive = mostly below about 42%
# Starred values were filed as active, the others as inactive; ? = inconclusive; . = no result given; ! = not active in a repeat. Most compounds without a hit are left out; they make up all but 3.2% or so of the library.
SMILES,rCAG RNA binder,MsrA inhibitor,bovine MsrA act,DAGLB inhibitor,Pemphigus Ab inh,NadD block,NadD inh conf
NS(=O)(=O)c1ccc(CCNC(=O)CCCCCn2c(=S)[nH]c3ccc(Br)cc3c2=O)cc1,9,0,-7,3,97,31*,37
COc1cc(Cc2ccc(N)c(OC)c2)ccc1N,2,0,-2,0,130,2,.
Cc1nc2ccc(NC(=O)c3ccc(Cl)c(NC(=O)c4cccs4)c3)cc2s1,14,1,-12,-7,101,28*,14
COC(=O)[C@]12C[C@H](CC(=O)N3CCCCC3)C(=O)N(Cc3ccco3)C1=C[C@H](COCc1ccccc1)O[C@@H]2C,3,.,.,.,.,.,.
COc1cc(C(=O)NCCc2ccc3c(c2)OCCO3)ccc1OCC(=O)N1CCOCC1,-3,1,-2,-2,108,3,.
COc1cccc(C(NC(C)=O)c2nc(-c3cnn(C)c3)cs2)c1 (stereo not drawn),1,0,-5,.,.,-4,.
O=C1c2ccccc2C(=O)N1CCCOc1ccccc1,-6,0,-3,-7,116,1,.
Cc1cccc(N2CC(C(=O)Nc3nnc(SCCN4CCOCC4)s3)CC2=O)c1 (stereo not drawn),12,0,-3,4,101,27*,20
Cc1ccc(S(=O)(=O)N2CCOCC2)cc1NC(=O)CSc1nc2ccccc2c(=O)n1Cc1ccccc1,8,1,-8,2,84,5,.
Cc1ccc(-c2cc(-c3ccc(Cl)cc3)c(C#N)c(N)n2)o1,23,3,-2,5,103,59*,71*
CCN1CCN(Cc2ccc(NC(=O)c3ccc(C)c(NC(=O)c4c[nH]c5cc(C(F)(F)F)ccc5c4=O)c3)cc2C(F)(F)F)CC1,15,1,-8,-3,124,36*,-5
O=C1NC(=O)c2c(Br)c(Br)c(Br)c(Br)c21,3,0,-9,1,115,30*,7
CCOC(=O)C1=C(C)N=c2sc(=Cc3cc(Cl)c(OCC(=O)O)c(OC)c3)c(=O)n2C1c1ccccc1Cl (stereo not drawn),22,0,-9,.,.,30*,23
CCCSc1nnc(NC(=O)c2ccco2)s1,1,2,-1,-1,103,8,.
O=C(NCCc1ccccc1)OCc1cn(Cc2c(F)cccc2F)nn1,2,.,.,.,.,.,.
COc1ccc(NC(=O)CSC2=C(C#N)C(c3ccco3)C(C(=O)Nc3nc4ccccc4s3)=C(C)N2)cc1 (stereo not drawn),24,2,-2,1,.,38*,11
COCC(=O)N(C)C[C@@H]1Oc2ncc(Br)cc2C(=O)N([C@@H](C)CO)C[C@H]1C,1,1,-8,-2,.,2,.
O=C(O)c1cccc(S(=O)(=O)N(Cc2ccccc2)c2ccccc2Cl)c1,30,1,-2,2,113,-4,.
Cc1ccc(Cc2cnc(NC(=O)/C(C#N)=C/c3ccc(-c4ccccc4[N+](=O)[O-])o3)s2)cc1,7,-2,-3,0,.,29*,-1
COc1cccc(CNC(=O)[C@H]2CCCN2C(=O)[C@H]2CCCN2C(=O)c2cccc3ccccc23)c1,0,0,.,.,.,.,.
COc1ccc(-c2cc(C(=O)Nc3cc(OC)cc(C(=O)Nc4cccc(C(F)(F)F)c4)c3)[nH]n2)cc1,8,-1,0,-5,109,40*!,23
O=C(Nc1ccc(F)cc1)Nc1ccc(N2CCCC2)c(S(=O)(=O)Nc2ccccc2Cl)c1,37*,1,-7,-2,.,30*,28
Cc1ccc(C(=O)Nc2nnc(CC(=O)N/N=C/c3ccncc3)s2)cc1,14,-1,-6,-5,100,15,.
CCC(=O)/C=C1\Sc2ccc(OC)cc2N1CCO,-4,4,-1,4,.,2,.
N/C(=N\c1nc(CSc2ccc(Cl)cc2)cc(=O)[nH]1)Nc1cccc2ccccc12,2,0,-1,1,83,27*,1

# Source: PubChem
